# Compound activity deposited in PubChem BioAssay by National Center for Advancing Translational Sciences (NCATS).
# This excerpt belongs to a sample that is enriched for hits.
# TDP1 cell CPT = DT40-hTDP1 cell growth loss with CPT | Potency, µM (series often up to 46.2 µM), for inactives: top-dose activity change, negative = growth inhibition, actives largely listed as inhibitors | hit rate 12% among 420,000 | chicken DT40 Tdp1-/-;hTDP1 cells + 20 nM CPT, ATP luminescence, 48 h; note: potency is the fitted concentration of half-maximal effect; nearly all actives have a fitted effect of over 55% in size
#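 Chicken DT40 Tdp1-/- cells stably complemented with human TDP1 were seeded at 400 cells/well in medium containing 20 nM camptothecin, exposed to pin-transferred compounds, and grown at 37 °C for at least 48 hr. Viability was read as ATP luminescence.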
# HT1080-NT tox = kills 2HG-producing HT-1080-NT fibrosarcoma cells; HT-1080-NT fibrosarcoma viability, CellTiter-Glo ATP luminescence, 48 h; Potency, µM (top dose mostly 46.1 µM), for the others: at the highest dose activity, negative = less viability, hits mostly cytotoxic; hit rate 1.6% among 360,000;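 note: NT is the 2HG producing partner of a matched IDH1 knockdown line; potency is the fitted concentration of half-maximal effect; 0% = DMSO-treated cells and -100% = media-only wells without cells; nearly all actives have a fitted effect of over 55% in size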
#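 HT-1080-NT fibrosarcoma cells (2HG-overproducing), 750 cells/well in RPMI with 5% FBS, dosed after 2 h and incubated 48 h at 37C. CellTiter-Glo luminescence normalized to DMSO and no-cell wells; concentration-response curves fitted and classed.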
# HT1080 IDH1KD tx = HT-1080 IDH1 knockdown cell toxicity (counter line); HT-1080 IDH1 knockdown viability, ATP luminescence, 48 h; AID 686971; hit rate 2% among 360,000; Potency, µM (highest dose often 46.1 µM), for inactives: at the highest dose activity, negative = toxicity, actives largely listed as cytotoxic;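 note: potency is the fitted concentration of half-maximal effect; 0% = DMSO wells and -100% = cell-free medium wells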
#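 Cytotoxicity counter-line: IDH1KD HT-1080, 48 h, CellTiter-Glo. Curves classed by r2, magnitude and activity.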
# ALOX12 inh = ALOX12 (human) lipoxygenase inhibition | purified 12hLO, xylenol orange hydroperoxide absorbance | hit rate 1.1% among 580,000 | P18054 | Potency, µM (titrated, usually from 108 µM), for inactives: at the highest dose activity change, negative = inhibition, hits mostly inhibitors; note: potency is the fitted concentration of half-maximal effect
# Target sequence (P18054 whole entry, looked up): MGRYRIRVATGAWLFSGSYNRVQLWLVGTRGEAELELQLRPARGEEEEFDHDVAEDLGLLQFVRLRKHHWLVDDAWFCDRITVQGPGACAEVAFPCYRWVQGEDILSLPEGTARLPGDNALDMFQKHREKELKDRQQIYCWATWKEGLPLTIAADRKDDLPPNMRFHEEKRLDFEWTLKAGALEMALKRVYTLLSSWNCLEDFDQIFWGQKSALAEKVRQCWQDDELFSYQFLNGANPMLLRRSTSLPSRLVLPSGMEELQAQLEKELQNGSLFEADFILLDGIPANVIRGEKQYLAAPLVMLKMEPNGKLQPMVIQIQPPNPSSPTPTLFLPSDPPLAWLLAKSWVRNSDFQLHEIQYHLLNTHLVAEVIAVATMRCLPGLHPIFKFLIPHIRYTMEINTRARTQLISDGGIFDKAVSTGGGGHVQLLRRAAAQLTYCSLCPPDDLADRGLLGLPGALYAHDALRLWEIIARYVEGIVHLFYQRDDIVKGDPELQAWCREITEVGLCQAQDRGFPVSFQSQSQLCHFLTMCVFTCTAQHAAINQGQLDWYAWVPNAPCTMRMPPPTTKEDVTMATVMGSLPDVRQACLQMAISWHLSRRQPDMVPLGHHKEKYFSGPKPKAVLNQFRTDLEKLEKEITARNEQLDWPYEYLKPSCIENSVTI
#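 Purified human 12hLO at 150 nM in 25 mM Hepes, 0.01% Triton X-100, pH 7.0, preincubated 15 min at room temperature with compound. Reaction started with 40 uM arachidonic acid, 30 min at room temperature. Hydroperoxide measured by Fe-xylenol orange, 573/405 nm absorbance ratio.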
# TDP1 cell noCPT = qHTS for Inhibitors of human tyrosyl-DNA phosphodiesterase 1 (TDP1): qHTS in cells in absence of CPT; DT40 Tdp1-/- hTDP1 cells, no CPT, ATP luminescence, 48 h; Potency, µM (series often up to 46.2 µM), inactives show top-dose activity change, negative = growth inhibition, usual class: inhibitors; hit rate 15% among 420,000; AID 686978, 2013; note: potency is the fitted concentration of half-maximal effect; nearly all actives have a fitted effect of over 55% in size
#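 Growth of hTDP1-complemented DT40 Tdp1-knockout cells is measured by ATP luminescence after at least 48 hr compound exposure at 37 °C, with DMSO substituting for the 20 nM CPT used in the parallel screen.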
# IL1B secr inh = inhibitors of inflammasome signaling (IL-1 beta secretion). THP-1 LPS/ATP IL-1B secretion, AlphaLISA, 16 h; hits give low values. activity change, % at 57.5 µM. hit rate 4.7% among 360,000. AID 743279; in the data active = activity change below about -50%; inconclusive = mostly about -30% to -49%
#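 THP-1 cells pretreated 1 hr with compounds (up to 57.5 uM final), then stimulated with LPS (250 ng/mL final) plus ATP (1.25 mM final); secreted IL-1B measured by AlphaLISA after 16 hr, decreased signal indicating inhibition.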
# * hit, by the source's call; i = inactive; ? = inconclusive; . = no result shown; [ ] = dose if it differs, or a comment. Unless noted, calls come from the whole dose curve; as a rule, active = well fitted curve in the direction sought with a large enough effect; inconclusive = small, poorly fitted or top-dose-only effect, or another doubt; inactive = no such curve, though single readings can be large; an effect the other way counts as inactive or inconclusive. Unless noted, % is set by controls: 0 for no effect and ±100 for the full control effect.
SMILES,TDP1 cell CPT,HT1080-NT tox,HT1080 IDH1KD tx,ALOX12 inh,TDP1 cell noCPT,IL1B secr inh
N#Cc1ccccc1OCc1ncc(-c2ccc(Cl)cc2)o1,.,.,.,-10%,.,.
Cc1oc2c(O)c(O)ccc2c(=O)c1-c1cnn(-c2ccccc2)c1,?,?,?,?,18µM*,84
CC(C)=CC(=O)N(C)C(C)c1cccc([N+](=O)[O-])c1 (stereo unspecified),.,.,.,-49%,.,.
O=S(=O)(NC(c1ccc(F)cc1)c1cccs1)c1cccs1 (stereo unspecified),.,.,.,-60%,.,.
Cc1ccc(C(=O)NCC(C)(C)CNC(=O)c2ccc(C)o2)o1,.,.,.,-1%,.,.
Cc1cc(F)ccc1NC(=O)C(C)(C)c1ccccc1,.,.,.,-36%,.,.
O=C(NNC(=O)c1cccnc1SCc1cccc([N+](=O)[O-])c1)c1ccc(F)cc1,23µM*,-18%,-11%,-8%,12µM*,-1
Cc1cc(NC(=O)CSc2nc(C(C)C)nc3ccccc23)no1,?,?,16µM*,0%,?,-18
Cc1nc2scc(C)n2c(=O)c1S(=O)(=O)Nc1ccc(OC(F)(F)F)cc1,21µM*,-19%,-14%,8%,15µM*,14
Cc1cccc(C(=O)Nc2nc(C)c(C(=O)Nc3ccc4c(c3)CCC4)s2)c1,23µM*,11µM*,?,?,?,3
CCN(CC)S(=O)(=O)c1ccc(N(C)C)c(NC(=O)CSCc2c(C)noc2C)c1,?,-6%,7%,-1%,?,i
Cc1cc2oc(C(=O)N(Cc3ccc(F)cc3)C3CCS(=O)(=O)C3)cc(=O)c2cc1C (stereo unspecified),.,.,.,6%,.,.
COC(=O)COc1cc(OCC(=O)OC)c2c(-c3ccccc3)cc(=O)oc2c1,-5%,4%,6%,0%,3%,57
CNC(=O)NC(=O)CN(C)c1ccc(I)cc1,.,.,.,-19%,.,.
CCCCC1OC23CCCCC2C(C#N)(C#N)C1(C#N)C(=N)O3 (stereo unspecified),6.5µM*,7%,6%,-7%,6.5µM*,-102*
NC(=O)c1cc(Br)cc(C2CCCCC2)c1O,8%,?,?,0%,-21%,-56*
O=C(Nc1cccc2ncccc12)c1ccc(Br)c([N+](=O)[O-])c1,?,-16%,-13%,-5%,?,-108*
CCN1C(=O)[C@H]2[C@@H](c3ccc(-c4ccccc4)cc3)N[C@@](CC(C)C)(C(=O)OC)[C@H]2C1=O,26µM*,10%,11%,?,18µM*,-2
O=C(c1nnn2c1COC(c1ccc(Cl)cc1)C2)N1CCSCC1 (stereo unspecified),.,.,.,1%,.,.
Cc1cnc(C(=O)N2CCC3(CCCN(Cc4cccc(F)c4F)C3=O)C2)[nH]1 (stereo unspecified),.,.,.,11%,.,.
O=C(CCc1c(-c2ccc(F)cc2)[nH]c2ccccc12)NC1CC1,.,.,.,20%,.,.
CCc1ccc(-c2nc(CN3CCC(C(=O)N4CCN(c5ccccn5)CC4)CC3)c(C)o2)cc1,23µM*,-26%,?,-59%,18µM*,-53*
CN(C(=O)CSc1ccc2c(c1)OCCCO2)c1ccccc1,.,.,.,40%,.,.
CCn1c(SCC(=O)Nc2ccccc2C(=O)OC)nnc1-c1ccoc1C,-29%,-4%,-2%,?,29µM*,4
FC(F)(F)c1ccc(C2=Nc3ccccc3NC(c3cccs3)=N2)cc1,-16%,.,.,-21%,?,.
SMILES,TDP1 cell CPT,HT1080-NT tox,HT1080 IDH1KD tx,ALOX12 inh,TDP1 cell noCPT,IL1B secr inh
COc1ccc(C)cc1Nc1n[n+](-c2ccccc2)c(-c2ccc(C(=O)O)cc2)s1,-7%,7%,-1%,18µM*,-9%,39
COCCNc1nc(NCc2ccccc2)c2cnn(C)c2n1,-3%,-12%,3%,-4%,?,1
OC(CN1CCCCC1)Cn1c2ccccc2c2cc(Br)ccc21 (stereo unspecified),16µM*,23µM*,?,0%,16µM*,-75*
Cc1cccc(C)c1OCCNC(=O)c1n[nH]c(=O)c2ccccc12,.,.,.,19%,.,.
COc1ccc(-c2csc3ncnc(N4CCN(c5ccc(OC)cc5)CC4)c23)cc1,23µM*,-27%,-1%,261%,13µM*,58
Cc1nc(/N=C(\N)NC(=O)c2ccccc2N)nc2ccccc12,.,.,.,9%,.,.
COC(=O)CCC/C=C1/SCC(NC(=O)c2ccccc2)C1O (stereo unspecified),-6%,11%,3%,-14%,-5%,-6
COc1ccc(-c2csc3ncnc(N4CCN(c5ccccc5O)CC4)c23)cc1,?,1%,-5%,.,16µM*,-18
COc1ccc(/C=C/C(=O)c2ccc(O)cc2)cc1COc1ccc(F)cc1,?,?,?,-27%,?,-98*
COc1cccc(CN(C)C(=O)c2ccc(S(=O)(=O)N3CCCC3)cc2)c1OC,?,6%,-6%,-23%,?,-1
CN(CC(=O)NC(=O)NC1CCCCC1)Cc1ccc2ccccc2c1,.,.,.,11%,.,.
COc1ccc(-c2cc(C)no2)cc1S(=O)(=O)CCC(=O)Nc1cc(C)cc(C)c1,.,.,.,3%,.,.
COc1ccc(NC(=O)C2CCCN(CCCc3ccccc3)C2)cc1OCC(C)C (stereo unspecified),7.3µM*,?,-11%,?,5.2µM*,-85*
CC(C(=O)c1ccc(Br)cc1)[n+]1cccc2ccccc21 (stereo unspecified),10µM*,0%,-1%,?,9.2µM*,39
COc1ccc(CNC(=O)c2csc(NCc3ccccc3)n2)cc1,.,.,.,30%,.,.
COCCNC(=O)c1cnn2c(C(F)F)cc(-c3ccccc3)nc12,?,-4%,0%,-6%,21µM*,2
COCCCNC(=O)c1ccc(Cn2c(SCc3cccc(C)c3)nc3cccnc32)cc1,?,.,.,-16%,?,.
C[C@H]1CN([C@@H](C)CO)C(=O)CCCn2nncc2CO[C@@H]1CN(C)Cc1cccc(C(F)(F)F)c1,21µM*,-3%,-4%,6%,23µM*,11
COc1cc(Br)cc(C=Nc2cccc(C(F)(F)F)c2)c1O,?,-16%,?,-21%,?,-50*
Cc1ccc(-c2cc3c(ccn3C(C)C)c(C(=O)NCc3c(C)cc(C)[nH]c3=O)n2)cn1,.,.,.,4%[176 µM],.,.
COc1ccc(C2NC(=O)C(C#N)=C(S)N2c2ccccc2)cc1OC (stereo unspecified),-14%,0%,11%,?,?,-2
